Experimental data taken from PubChem BioAssay (NCI).
Compounds without any hit were thinned out: in the full panel of roughly 83,000, 20% have a hit.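 Method: cells in 96-well plates; compound added at one concentration; 48 h incubation; percent growth measured; values under 10 scored active.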 The source made the active and inactive calls.

Key:
Assay in all cases: NCI-60 one-dose screen, 48 h (100 = growth as untreated, 0 = no growth, -100 = all killed)
Settings in all cases: 10 µM
NCI-H23 lung = tested on: NCI-H23 lung
NCI-H226 lung = tested on: NCI-H226 lung
NCI-H322M lung = tested on: NCI-H322M lung
HOP-62 NSCLC = tested on: HOP-62 NSCLC
NCI-H460 lung = tested on: NCI-H460 lung
HOP-92 NSCLC = tested on: HOP-92 NSCLC
NCI-H522 lung = tested on: NCI-H522 lung
A549/ATCC NSCLC = tested on: A549/ATCC NSCLC
786-0 renal = tested on: 786-0 renal
COLO 205 colon = tested on: COLO 205 colon

Measured: growth

CCOC(=O)c1cc2c(n1Cc1cc(OC)cc(OC)c1)-c1oncc1CC2
active: NCI-H322M lung -1.31% | NCI-H460 lung 9.46% | NCI-H522 lung 4.32% | COLO 205 colon 1.38%
inactive: NCI-H23 lung 38.4% | NCI-H226 lung 30.5% | HOP-62 NSCLC 58% | HOP-92 NSCLC 80% | A549/ATCC NSCLC 29% | 786-0 renal 33.7%

CC1(C)CCc2cc(-c3ccn(S(=O)(=O)c4ccc(Cl)cc4)n3)ccc2O1
active: HOP-92 NSCLC 8%
inactive: NCI-H23 lung 65.5% | NCI-H226 lung 74.4% | NCI-H322M lung 94.2% | HOP-62 NSCLC 92.9% | NCI-H460 lung 73.8% | NCI-H522 lung 66.2% | A549/ATCC NSCLC 67.4% | 786-0 renal 71.4% | COLO 205 colon 117%

COc1ccc(C2=NNC(c3sc(Cl)nc3Cl)C2)cc1 (stereo not given)
inactive: NCI-H23 lung 93.7% | NCI-H226 lung 54.4% | NCI-H322M lung 90.3% | HOP-62 NSCLC 72.5% | NCI-H460 lung 103% | HOP-92 NSCLC 75.2% | A549/ATCC NSCLC 94.7% | 786-0 renal 99.2% | COLO 205 colon 63.1%
active: NCI-H522 lung 9.05%

COc1cc(/C=C/C(=O)c2cc(-c3ccccc3)ccc2O)cc(OC)c1OC
inactive: NCI-H23 lung 66.3% | NCI-H226 lung 93.4% | NCI-H322M lung 86.1% | HOP-62 NSCLC 83.8% | NCI-H460 lung 67.6% | HOP-92 NSCLC 61.3% | NCI-H522 lung 54.9% | A549/ATCC NSCLC 85% | 786-0 renal 94% | COLO 205 colon 91.5%

CCOC(=O)c1sc(Nc2ncccn2)nc1-c1ccccn1
inactive: NCI-H23 lung 84.4% | NCI-H226 lung 92.8% | NCI-H322M lung 85% | HOP-62 NSCLC 92% | NCI-H460 lung 66.9% | HOP-92 NSCLC 97.5% | NCI-H522 lung 85.7% | A549/ATCC NSCLC 84.3% | 786-0 renal 97.9% | COLO 205 colon 98.3%

CCOc1nc(-c2ccccc2)cc2c(O)c(C(=O)N/N=C/c3ccc(OC)cc3)[nH]c(=O)c12
inactive: NCI-H23 lung 97.9% | NCI-H226 lung 109% | NCI-H322M lung 124% | HOP-62 NSCLC 105% | NCI-H460 lung 101% | HOP-92 NSCLC 74.6% | NCI-H522 lung 83.1% | A549/ATCC NSCLC 110% | 786-0 renal 116% | COLO 205 colon 87.7%

O=C(Nc1cccc(-c2nc3ccccc3[nH]2)c1)c1cccc(NC(=O)c2ccco2)c1
inactive: NCI-H23 lung 98% | NCI-H226 lung 90.1% | NCI-H322M lung 94.1% | HOP-62 NSCLC 73.2% | NCI-H460 lung 91.6% | HOP-92 NSCLC 38.8% | NCI-H522 lung 98.5% | A549/ATCC NSCLC 82.7% | 786-0 renal 67% | COLO 205 colon 31.4%

COc1cccc2c1O/C(=C\c1ccc([N+](=O)[O-])s1)C2=O
active: NCI-H522 lung -65%
inactive: NCI-H23 lung 71.8% | NCI-H226 lung 97.1% | NCI-H322M lung 82% | HOP-62 NSCLC 92.4% | NCI-H460 lung 70.9% | HOP-92 NSCLC 14.6% | A549/ATCC NSCLC 78.5% | 786-0 renal 103% | COLO 205 colon 67.3%

Cc1cc(C#Cc2ccccc2)ccc1-n1c(/C=C/c2cc(O)ccc2O)nc2ccccc2c1=O
inactive: 786-0 renal 17.4%
active: NCI-H23 lung -11.6% | NCI-H226 lung -41% | NCI-H322M lung -19.5% | HOP-62 NSCLC -33.1% | NCI-H460 lung -48.5% | HOP-92 NSCLC -17.9% | NCI-H522 lung -74.6% | A549/ATCC NSCLC 8.93% | COLO 205 colon -65.9%

CCc1ccc(-c2nnc(COc3ccc(-c4nc5ccccc5[nH]4)cc3OC)o2)cc1
inactive: NCI-H23 lung 72.4% | NCI-H226 lung 81.4% | NCI-H322M lung 96.9% | HOP-62 NSCLC 83.2% | NCI-H460 lung 45.5% | HOP-92 NSCLC 79% | NCI-H522 lung 91.6% | A549/ATCC NSCLC 60.3% | 786-0 renal 22.3% | COLO 205 colon 64.4%

O=C(O)CCCN1C(=O)NC2(C1=O)c1ccccc1-c1ccccc12
inactive: NCI-H23 lung 93.2% | NCI-H226 lung 91.1% | NCI-H322M lung 101% | HOP-62 NSCLC 102% | NCI-H460 lung 105% | HOP-92 NSCLC 88.5% | NCI-H522 lung 80.4% | A549/ATCC NSCLC 90.2% | 786-0 renal 95.2% | COLO 205 colon 108%

COc1nc2c(c(=O)[nH]1)C(c1ccc(Oc3ccnc4cc(Cl)ccc34)c(OC)c1)C=C(c1cc(OC)c(OC)c(OC)c1)N2 (stereo not given)
inactive: NCI-H23 lung 95.3% | NCI-H226 lung 96.6% | NCI-H322M lung 95.2% | HOP-62 NSCLC 116% | NCI-H460 lung 102% | HOP-92 NSCLC 82.1% | NCI-H522 lung 93.3% | A549/ATCC NSCLC 101% | 786-0 renal 95% | COLO 205 colon 102%

Cc1nnc2c3nnc(-c4ccc(Cl)cc4)n3c3ccccc3n12
inactive: NCI-H23 lung 103% | NCI-H226 lung 94.7% | NCI-H322M lung 86.4% | HOP-62 NSCLC 93.4% | NCI-H460 lung 103% | HOP-92 NSCLC 79.5% | NCI-H522 lung 86.6% | A549/ATCC NSCLC 96.8% | 786-0 renal 97.2% | COLO 205 colon 111%

Nc1c(C(=O)NC2CCCCC2)sc2nc3c(cc12)C(=O)CCC3
inactive: NCI-H23 lung 98.7% | NCI-H226 lung 95.4% | NCI-H322M lung 105% | HOP-62 NSCLC 120% | NCI-H460 lung 103% | HOP-92 NSCLC 82.9% | NCI-H522 lung 98.6% | A549/ATCC NSCLC 84.5% | 786-0 renal 99.5% | COLO 205 colon 116%

C[C@@H]1N=C(c2ccc(Br)cc2)Nc2nc3ccccn3c2C1=O
inactive: NCI-H23 lung 53.7% | NCI-H226 lung 68.3% | NCI-H322M lung 74% | HOP-62 NSCLC 55.8% | NCI-H460 lung 32.5% | HOP-92 NSCLC 59.5% | NCI-H522 lung 34.8% | A549/ATCC NSCLC 54.7% | 786-0 renal 83.1% | COLO 205 colon 26.3%

COc1ccc(-c2nc(-c3nc4ccc(C)cc4[nH]3)c3ccccn23)cc1
active: HOP-92 NSCLC -2.51%
inactive: NCI-H23 lung 69.3% | NCI-H226 lung 57.9% | NCI-H322M lung 50.3% | HOP-62 NSCLC 52% | NCI-H460 lung 52.1% | NCI-H522 lung 38.8% | A549/ATCC NSCLC 24.2% | 786-0 renal 78.3% | COLO 205 colon 61.1%

CC(=O)OC1Oc2ccccc2-c2oc(=O)c(-c3ccc(F)cc3)cc21 (stereo not given)
inactive: NCI-H23 lung 92.5% | NCI-H226 lung 91.9% | NCI-H322M lung 107% | HOP-62 NSCLC 101% | NCI-H460 lung 94.4% | HOP-92 NSCLC 112% | NCI-H522 lung 42.5% | A549/ATCC NSCLC 57.8% | 786-0 renal 95.4% | COLO 205 colon 108%

CN(C)CCCN1c2ccccc2Sc2ccc(C(F)(F)F)cc21
active: HOP-92 NSCLC -9.96% | NCI-H522 lung -15.2% | 786-0 renal 9.65% | COLO 205 colon -77.8%
inactive: NCI-H23 lung 47% | NCI-H226 lung 54.7% | NCI-H322M lung 37.1% | HOP-62 NSCLC 37.2% | NCI-H460 lung 13.8% | A549/ATCC NSCLC 53.3%

COc1ccc(-c2nnc(COc3ccc(NC(=O)Nc4ccccc4)cc3F)o2)cc1
inactive: NCI-H23 lung 92.4% | NCI-H226 lung 95.2% | NCI-H322M lung 90.1% | HOP-62 NSCLC 89.2% | NCI-H460 lung 84.4% | HOP-92 NSCLC 52.2% | NCI-H522 lung 52.5% | A549/ATCC NSCLC 93.3% | 786-0 renal 79.1% | COLO 205 colon 110%

Nc1c(C(=O)Nc2ccccc2F)sc2nc3c(cc12)C(=O)CCC3
inactive: NCI-H23 lung 42.8% | NCI-H226 lung 75.1% | NCI-H322M lung 68.8% | HOP-62 NSCLC 42.7% | NCI-H460 lung 11.4% | HOP-92 NSCLC 53.6% | A549/ATCC NSCLC 22% | 786-0 renal 41.5%
active: NCI-H522 lung -15.2% | COLO 205 colon 5.76%

COc1ccc(-c2[nH]ncc2-c2cc(OC)c(OC)c(OC)c2)cc1
inactive: NCI-H23 lung 24.9% | NCI-H226 lung 58.7% | NCI-H322M lung 21.8% | HOP-62 NSCLC 35.6% | A549/ATCC NSCLC 18%
active: NCI-H460 lung 4.05% | HOP-92 NSCLC -10.4% | NCI-H522 lung -36.8% | 786-0 renal 3.72% | COLO 205 colon -72.4%

CCCCCCCC/C=C/CCCCCCCCC1=NCCN1CCO
inactive: NCI-H23 lung 76.5% | NCI-H226 lung 86.9% | NCI-H322M lung 55.5% | HOP-62 NSCLC 75.9% | NCI-H522 lung 76.7% | A549/ATCC NSCLC 77.5% | 786-0 renal 75% | COLO 205 colon 70.7%
active: NCI-H460 lung -34% | HOP-92 NSCLC -5.31%

CC(C)(C)CC(C)(C)c1ccc(O)c(Cc2ccc(Cl)cc2Cl)c1
active: NCI-H23 lung -85.9% | NCI-H226 lung -83.8% | NCI-H322M lung -89.6% | HOP-62 NSCLC -88.4% | NCI-H460 lung -68.1% | HOP-92 NSCLC -90.6% | NCI-H522 lung -84.7% | A549/ATCC NSCLC -88.5% | 786-0 renal -92.8% | COLO 205 colon -71.4%

Cc1cccc2c1O/C(=C\c1ncc([N+](=O)[O-])n1C)C2=O
active: NCI-H23 lung -13.7% | NCI-H226 lung -25% | NCI-H322M lung -17.9% | HOP-62 NSCLC -33.5% | NCI-H460 lung -29.1% | HOP-92 NSCLC -32.6% | NCI-H522 lung -55.8% | A549/ATCC NSCLC -25.7% | 786-0 renal -28.5% | COLO 205 colon -52.3%

CCCCCC(CCC)COC(=O)c1ccc(OC)cc1 (stereo not given)
inactive: NCI-H23 lung 97.4% | NCI-H226 lung 88.6% | NCI-H322M lung 101% | HOP-62 NSCLC 92.3% | NCI-H460 lung 111% | HOP-92 NSCLC 93.7% | NCI-H522 lung 90.7% | A549/ATCC NSCLC 80.9% | 786-0 renal 101% | COLO 205 colon 105%

CNC(=O)c1cc(Oc2ccc(NC(=O)Nc3ccc(Cl)c(C(C)(C)C)c3)c(F)c2)ccn1
inactive: NCI-H23 lung 19.7% | NCI-H226 lung 36.2% | NCI-H322M lung 107% | HOP-62 NSCLC 64.4% | NCI-H460 lung 48.8% | HOP-92 NSCLC 75.9% | NCI-H522 lung 28.7% | A549/ATCC NSCLC 37.4% | 786-0 renal 79% | COLO 205 colon 19.6%

C[N+]1(CC2CO2)CCCCCC1 (stereo not given)
inactive: NCI-H23 lung 110% | NCI-H226 lung 99.4% | NCI-H322M lung 107% | HOP-62 NSCLC 103% | NCI-H460 lung 106% | HOP-92 NSCLC 113% | NCI-H522 lung 107% | A549/ATCC NSCLC 107% | 786-0 renal 105% | COLO 205 colon 120%
